# Active and inactive are the calls of the source.
# How the values were obtained:
# [1] = test system: Plasmodium falciparum Sir2 (PF13_0152, Sir2A); experiment: Plasmodium falciparum Sir2A binding compounds – biochemical, small-molecule microarray, 635 nm fluorescence, primary screen (AID 1098); conditions: fluorescence 635 nm, higher = more signal;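 further: score merges spot fluorescence intensity with its signal-to-noise ratio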
# [2] = probe aDKK1 binding to arrayed compounds – biochemical, biotinylated probe, 635/667 nm fluorescence, primary screen (AID 1099); conditions: small-molecule microarray, higher = more signal;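 further: score merges 667nm spot fluorescence with signal to noise across triplicate slides; reference of the scale not given here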
# [3] = probe aCHRDL2 binding to arrayed compounds – biochemical, biotinylated probe, 635/667 nm fluorescence, primary screen (AID 1100); conditions: small-molecule microarray, higher = more signal
# [4] = change in splice reporter luminescence, either direction, cell-based, HEK293, spliceosome inhibition project, primary screen (AID 1101); conditions: HEK293 splicing luciferase reporter, 24 h, higher = more signal, called active from +8 up or from −8 down;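 further: HEK293 cells carrying a splicing-competent luciferase reporter gene; test concentration not given here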
# [5] = target: Fibroblast growth factor 10 (Homo sapiens) (UniProt O15520); experiment: compounds binding fibroblast growth factor 10 – biochemical, small-molecule microarray, 635 nm fluorescence, primary screen (AID 1102); conditions: FGF10 binding, fluorescence 635 nm, higher = more signal
# [6] = test system: glycogen synthase kinase-3 (GSK3A per assay name; protocol says GSK3B); experiment: compounds binding glycogen synthase kinase-3 – biochemical, small-molecule microarray, 635 nm fluorescence, GSK3A, primary screen (AID 1103); conditions: fluorescence 635 nm, higher = more signal; further: the record names both GSK3A and GSK3B
# [7] = target: Epidermal growth factor receptor (Homo sapiens) (UniProt P00533); experiment: compounds binding epidermal growth factor receptor – biochemical, small-molecule microarray, 635 nm fluorescence, primary screen (AID 1104); conditions: EGFR binding, higher = more signal;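 further: score merges 667 nm emission intensity with spot signal to noise over triplicate slides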
# [8] = target: Follistatin-related protein 3 (Homo sapiens) (UniProt O95633); experiment: compounds binding follistatin-related protein 3 – biochemical, small-molecule microarray, 635 nm fluorescence, primary screen (AID 1105); conditions: FSTL3 binding, higher = more signal;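 further: score merges emission near 667 nm and signal to noise per printed spot across three slides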
# [9] = target: Dickkopf-related protein 1 (Homo sapiens) (UniProt O94907); experiment: small molecules binding DKK1 protein – biochemical, small-molecule microarray, 635 nm fluorescence scan, primary screen (AID 1106); conditions: higher = more signal;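 further: score merges emission near 667 nm with signal to noise over three replicate slides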
# [10] = test system: Inhibin beta A chain (activin A); experiment: small molecules binding activin A – biochemical, small-molecule microarray, 635 nm fluorescence scan, primary screen (AID 1107); conditions: INHBA, higher = more signal;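 further: mouse activin A protein probed at 4.33 µg/mL on printed slides; score merges bound-protein fluorescence near 667 nm with spot signal-to-noise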
# Epidermal growth factor receptor (Homo sapiens), sequence (P00533 whole entry, looked up): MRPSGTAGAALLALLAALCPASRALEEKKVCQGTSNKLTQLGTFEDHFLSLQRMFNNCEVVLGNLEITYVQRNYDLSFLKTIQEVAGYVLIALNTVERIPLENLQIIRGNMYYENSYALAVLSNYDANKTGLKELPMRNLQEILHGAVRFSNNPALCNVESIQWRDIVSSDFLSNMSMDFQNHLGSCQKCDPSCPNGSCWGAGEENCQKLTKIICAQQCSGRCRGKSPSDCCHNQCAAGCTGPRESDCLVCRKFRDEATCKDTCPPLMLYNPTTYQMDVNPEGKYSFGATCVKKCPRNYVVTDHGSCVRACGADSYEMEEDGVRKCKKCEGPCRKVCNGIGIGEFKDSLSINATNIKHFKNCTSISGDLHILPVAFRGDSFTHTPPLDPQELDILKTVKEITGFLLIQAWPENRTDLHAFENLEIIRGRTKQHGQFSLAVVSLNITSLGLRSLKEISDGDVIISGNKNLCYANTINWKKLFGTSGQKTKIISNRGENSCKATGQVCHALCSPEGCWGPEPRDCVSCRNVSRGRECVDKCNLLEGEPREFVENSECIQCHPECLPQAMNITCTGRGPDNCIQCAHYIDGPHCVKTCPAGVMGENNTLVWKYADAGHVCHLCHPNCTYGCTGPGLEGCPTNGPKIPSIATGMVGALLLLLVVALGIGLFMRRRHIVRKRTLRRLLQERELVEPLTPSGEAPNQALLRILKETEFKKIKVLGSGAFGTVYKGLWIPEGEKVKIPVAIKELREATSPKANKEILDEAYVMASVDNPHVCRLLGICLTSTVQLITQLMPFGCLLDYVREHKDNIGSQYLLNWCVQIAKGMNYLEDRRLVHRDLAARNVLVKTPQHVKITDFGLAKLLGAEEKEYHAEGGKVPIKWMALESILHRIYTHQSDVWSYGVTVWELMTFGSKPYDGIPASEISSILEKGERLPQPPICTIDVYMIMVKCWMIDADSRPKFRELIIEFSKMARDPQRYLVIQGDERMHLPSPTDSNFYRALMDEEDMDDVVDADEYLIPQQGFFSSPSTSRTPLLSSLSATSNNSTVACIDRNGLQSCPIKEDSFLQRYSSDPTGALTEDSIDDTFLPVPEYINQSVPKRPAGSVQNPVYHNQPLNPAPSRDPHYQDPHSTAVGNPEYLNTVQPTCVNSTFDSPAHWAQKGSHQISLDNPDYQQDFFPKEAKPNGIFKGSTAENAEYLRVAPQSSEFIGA
# Dickkopf-related protein 1 (Homo sapiens), sequence (O94907 whole entry, looked up): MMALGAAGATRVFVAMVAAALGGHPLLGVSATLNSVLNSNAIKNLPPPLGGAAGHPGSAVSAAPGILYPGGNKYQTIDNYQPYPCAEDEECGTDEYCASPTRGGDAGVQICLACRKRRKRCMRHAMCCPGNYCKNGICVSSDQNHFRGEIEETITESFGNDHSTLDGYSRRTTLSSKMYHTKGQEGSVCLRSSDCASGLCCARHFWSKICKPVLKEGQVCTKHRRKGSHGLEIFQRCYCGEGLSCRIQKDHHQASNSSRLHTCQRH
# Fibroblast growth factor 10 (Homo sapiens), sequence (O15520 whole entry, looked up): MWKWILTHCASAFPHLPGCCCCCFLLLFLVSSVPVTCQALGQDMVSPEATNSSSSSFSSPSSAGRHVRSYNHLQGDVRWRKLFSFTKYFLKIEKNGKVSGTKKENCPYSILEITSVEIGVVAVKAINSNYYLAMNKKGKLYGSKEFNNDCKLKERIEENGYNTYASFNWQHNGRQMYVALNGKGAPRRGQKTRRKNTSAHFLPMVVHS
# Follistatin-related protein 3 (Homo sapiens), sequence (O95633 whole entry, looked up): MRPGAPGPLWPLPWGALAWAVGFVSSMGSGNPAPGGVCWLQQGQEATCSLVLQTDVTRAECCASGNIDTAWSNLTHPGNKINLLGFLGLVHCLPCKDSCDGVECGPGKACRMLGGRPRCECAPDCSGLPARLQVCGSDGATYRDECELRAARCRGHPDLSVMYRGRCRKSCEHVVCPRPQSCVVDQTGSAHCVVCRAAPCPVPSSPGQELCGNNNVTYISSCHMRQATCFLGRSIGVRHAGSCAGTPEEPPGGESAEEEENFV
SMILES,composite z-score [1],composite z-score [2],composite z-score [3],z-score [4],composite z-score [5],composite z-score [6],composite z-score [7],composite z-score [8],composite z-score [9],composite z-score [10]
CC(C)NC(=O)[C@@]1(C)c2ccccc2C(=O)N(Cc2ccc(OC(F)(F)F)cc2)[C@H]1c1ccc(CO)cc1,1.43,-0.0863,0.77,-1.08 (inactive),-0.962,-0.85,-1.43,-1.19,-1.25,-1.03
CC[C@@H]1C=C(C(=O)O)[C@H](c2ccc(C#N)cc2)N1S(=O)(=O)c1ccc(C)cc1,1.1,0.313,0.863,0.552 (inactive),0.396,0.39,-0.967,-0.406,-1.22,0.264
CN1C(=O)C2C=CC(C(O)c3cccn3C)N(Nc3ccc([N+](=O)[O-])cc3[N+](=O)[O-])C2C1=O (stereo not given),0.0859,0.821,0.897,1.15 (inactive),0.219,-0.269,-0.157,-0.0164,-0.31,1.12
CCCCN1CC=CC23O[C@@H]4/C=C\CCC(C)OC(=O)C4[C@H]2C(=O)N(CCCO)[C@@H]3C1=O (stereo not given in full),1.16,-0.235,0.662,0.239 (inactive),-1.13,-0.496,-0.983,-1.04,-1.37,-0.372
COc1cc2c(cc1O)C=[N+](Cc1sc3ccccc3c1Cl)CC2,0.209,0.0295,0.494,0.134 (inactive),-0.0275,0.0717,0.454,-0.0687,0.396,1.19
Cc1ccc(C(C)CC(O)C2C=CC3C(=O)N(c4ccccc4)C(=O)C3N2Nc2ccccc2)o1 (stereo not given),0.844,1.01,0.693,-0.392 (inactive),0.981,1.28,0.554,1.2,-0.174,0.843
COc1ccc([Si](C)(C)[C@@H]2[C@@H](CC(=O)N3CCC[C@H]3CO)O[C@]3(C(=O)N(Cc4cccc(N5C(=O)COc6ccccc65)c4)c4ccccc43)[C@H]2C)cc1,0.911,-0.0948,0.157,-1.06 (inactive),0.723,0.746,0.447,0.579,0.173,0.615
CC#CCO[Si](C#Cc1ccccc1)(C(C)C)C(C)C,-0.849,-0.105,0.194,1.07 (inactive),0.754,-0.872,0.457,-0.719,-0.999,1.14
C=C(COC)C(=O)CC[C@@H](OC(C)=O)c1cccc(OCCO)c1,0.114,-0.0524,0.225,1.32 (inactive),1.38,-0.911,-0.934,-0.303,0.227,1.01
C=CCNC(=O)[C@@H]1[C@H]2C(=O)O[C@H](c3ccccc3)[C@H](c3ccccc3)N2[C@H](c2ccccc2OCCO)[C@@]12C(=O)Nc1ccc(C#CCCO)cc12,0.124,-0.332,0.178,-1.06 (inactive),0.95,0.773,0.954,1.04,1.49,0.65
CCOC(=O)C[C@H]1[C@H](OC(=O)c2cc3ccccc3oc2=O)[C@@H](NC(=O)c2ccc3ccccc3n2)c2cc(OCCCO)ccc2N1C(=O)Cc1ccc(OC)cc1,0.915,-0.207,-0.427,-0.362 (inactive),1.01,1.06,0.442,1.2,0.707,0.288
COc1cc2c(cc1O)C(c1ccc(CN3CCCC3)cc1)N(Cc1cc3c(cc1Br)OCO3)CC2 (stereo not given),-0.115,-0.106,-0.097,0.373 (inactive),0.41,-0.237,-0.186,0.583,-0.367,0.992
CCOC(=O)C1=C[C@@H](C(C)(C)C)N(S(=O)(=O)c2ccc(C)cc2)[C@H]1c1cccc2ccccc12,0.462,0.166,0.562,-0.134 (inactive),0.242,0.936,-0.138,0.7,-0.412,0.997
C=CCN1C(=O)[C@]2(CCC(=O)OC(C)(C)C)N=C(c3ccc(OCCCO)cc3)O[C@@H]2c2ccccc21,0.765,0.177,0.947,-1.82 (inactive),-0.184,0.298,0.348,0.635,0.384,1.18
[N-]=[N+]=Nc1ccccc1C[C@@]1(C(N)=O)N=C(c2ccc(OCCCO)cc2)O[C@@H]1c1ccccc1N=[N+]=[N-],0.749,1.14,0.974,-1.36 (inactive),-0.24,0.385,0.181,-0.199,-0.459,1.46
COc1ccc(C(=O)Nc2ccc(CN3C(=O)[C@]4(O[C@H](CC(=O)N5Cc6ccccc6C[C@H]5CO)[C@@H]([Si](C)(C)c5ccc(OC)cc5)[C@@H]4C)c4ccccc43)cc2)cc1,1.57,-0.196,-0.165,-1.18 (inactive),1.06,0.837,0.749,0.833,0.786,0.518
C=C[C@H]1C(C(=O)OCC)=CC[C@@H](c2ccccc2)N1S(=O)(=O)c1ccc(C)cc1,1.05,0.158,0.587,-2.78 (inactive),0.922,1.3,0.224,1.11,0.0288,1.34

SMILES,composite z-score [1],composite z-score [2],composite z-score [3],z-score [4],composite z-score [5],composite z-score [6],composite z-score [7],composite z-score [8],composite z-score [9],composite z-score [10]
O=C1C[C@]2(c3ccc([N+](=O)[O-])cc3)C(=O)N(C3CC3)c3cc(CO)ccc3[C@H]2N1CC12CC3CC(CC(C3)C1)C2,0.437,-0.105,0.617,-0.922 (inactive),-0.511,-0.393,-0.951,-0.924,-0.769,-0.383
CN(C)C(=O)[C@]1(Cc2ccccc2CN=[N+]=[N-])N=C(c2ccc(OCCCO)cc2)O[C@@H]1c1ccccc1,1.19,0.161,0.821,-1.45 (inactive),0.647,0.497,-0.19,-0.202,-0.147,1.29
CCCC[C@@H](O)C1=C(COc2ccccc2)C[C@H]2C(=O)N(Cc3ccccc3)C(=O)[C@H]2[C@H]1CO,0.146,-0.302,-0.195,-0.249 (inactive),0.574,-0.0802,0.357,0.78,0.638,0.526
CCCCC(O)C1C=CC2C(=O)N(C)C(=O)C2N1N(c1ccccc1)c1ccccc1 (stereo not given),1.5,0.866,1.31,1.44 (inactive),0.42,1.02,0.0978,0.424,-0.73,1.18
NC(=O)NCC#Cc1ccc2c(c1)[C@]1(C(=O)N2)[C@H](c2ccccc2OCCO)N2[C@H](c3ccccc3)[C@H](c3ccccc3)OC(=O)[C@H]2[C@@H]1C(=O)O,1.27,-0.103,0.435,-0.724 (inactive),-0.0931,-0.397,-0.218,-0.085,-0.266,0.894
NCCCCCNC(=O)[C@H]1C[C@H]2C(=O)N3CCC[C@H]3C(=O)N2[C@H]1c1cccc(OCCO)c1,0.685,0.583,1.1,0.125 (inactive),0.68,0.703,-0.525,-0.515,-0.331,0.896
COCC(=C=CC[C@H](O)c1ccccc1OCCO)C[C@H](O)c1ccccn1,0.34,-0.201,-0.0336,0.0209 (inactive),0.207,-0.115,-0.299,-0.114,-0.0344,0.41
CC(C)[Si]1(C(C)C)OCc2cc(C3CC3)nc(-c3ccc(Oc4ccccc4)cc3)c21,-0.777,0.15,0.056,-0.654 (inactive),-0.382,-0.964,-0.233,-0.816,-0.604,0.228
CCOC(=O)C[C@H]1[C@H](OC(=O)c2ccc(C(=O)c3ccccc3)cc2)[C@@H](NC(=O)c2ccc3ccccc3n2)c2cc(OCCCO)ccc2N1C(=O)Cc1ccc(OC)cc1,-0.318,0.57,-0.385,0.187 (inactive),0.0466,0.354,0.196,0.346,0.239,0.188
C=CCC(OC(C)=O)[C@@H]1[C@@H](N(Cc2cccc3ccccc23)C(=O)Cc2ccc(OC)cc2)c2cc(OCCCO)ccc2N1C(=O)c1ccc(-c2ccccc2)cc1 (stereo not given in full),-0.203,0.0699,0.44,-0.279 (inactive),-0.249,-0.179,0.347,-0.0555,-0.324,1.43
COCCOC(=O)N1C(=O)[C@@]2(c3cc(C#CC4=CCCCC4)ccc31)[C@H](c1ccccc1OCCO)N1[C@H](c3ccccc3)[C@H](c3ccccc3)OC(=O)[C@H]1[C@@H]2C(=O)NC[C@H](O)c1ccccc1,1.53,0.036,-0.135,-1.76 (inactive),1.19,1.3,0.741,1.42,0.752,0.755
CC(C)C[C@@H]1NC(=O)[C@@H]2C[C@H](C(=O)NCCCCCCN)[C@H](c3cccc(OCCO)c3)N2C1=O,1.55,0.286,0.532,0.138 (inactive),1.13,0.712,0.0515,1.08,0.236,0.775
Cc1ccc(S[C@]2(C(=O)O)CC(=O)N(C3CCCCC3)[C@@H]2c2ccc(CO)cc2I)cc1,1.48,0.431,0.903,-0.443 (inactive),1.27,0.797,-0.131,1.04,-0.231,1.06
C#Cc1cc2ccccc2oc1=O,0.253,-0.265,0.256,3.33 (inactive),-0.347,-0.748,-2.35,-2.4,-1.87,-1.73
COC(=O)c1c(CC[C@@H](CO)NC(=O)N[C@@H](C)Cn2cc(-c3ccccn3)nn2)oc(C(C)=O)c1C(=O)OC,1.09,-0.18,-0.495,-1.89 (inactive),0.563,0.0696,-0.344,0.454,0.28,0.284
CCC1=C2CN(Cc3ccccc3)[C@@H](C(=O)Cc3ccccc3)C2C=CCC1 (stereo not given in full),1.46,-0.0616,-0.141,-1.04 (inactive),0.57,-0.439,-0.42,0.532,0.118,0.749
